Measured values published in PubChem BioAssay AID651784 (National Center for Advancing Translational Sciences (NCATS), 2012).
Records with an inconclusive call do not appear. The source made the active and inactive calls. Calls come from the whole dose curve; as a rule, active = well fitted inhibition curve with a large enough effect; inconclusive = small, poorly fitted or top-dose-only effect; inactive = no such curve, though single readings can be large or run the other way.

assay: Acumen qHTS Assay for Inhibitors of the mTORC1 Signaling Pathway in MEF (Tsc2-/-, p53-/-) Cells: Hit Validation; conditions: Acumen imaging; activity change, negative = inhibition: at 37.3 µM (top of the series);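 note: phospho-rpS6 Ser235/236 immunofluorescence normalized to propidium iodide cell count; nearly all actives have a fitted effect of over 65% in size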;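 for activity change, negative = inhibition: cells exposed to compound for 24 hours; plate controls were DMSO for no effect and 7.5 nM rapamycin control for full effect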
Potency is the fitted concentration of half-maximal effect.

Row | SMILES | Potency | activity change, negative = inhibition [%]
1 | CC(=O)Nc1cccc(NC(=O)C(=O)NCCc2sc(-c3ccccc3)nc2C)c1 | 329 nM (active) | 
2 | COc1ccc(Cl)cc1C1CC(=O)Nc2cc3c(cc21)OCCO3 (stereo not given) |  | -26.9
3 | CC1CCCN(CCCNC(=O)c2ccc3c(c2)N(Cc2ccc(Cl)cc2)C(=O)c2ccccc2S3(=O)=O)C1 (stereo not given) | 13100 nM (active) | 
4 | COc1ccc(NC(=O)CSc2c3c(nc4ccccc24)CCC3)c(OC)c1 |  | 11.1
5 | CCOC(=O)N1CCN(Cc2nc3cc(NC(=O)c4ccccc4OC)ccc3n2C(C)C)CC1 |  | -28.8
6 | CCc1nn(CC(=O)NCc2ccccc2Cl)c(=O)c2cccn12 |  | 3.65
7 | O=C(Cn1cc(SCc2ccccc2)c2ccccc21)N1CCCCCC1 |  | 15.1
8 | O=C(CCCn1c(=O)c2ccccc2n(Cc2cccc(Cl)c2)c1=O)NCCc1ccc(Cl)cc1 |  | -4.01
9 | COc1ccc(N2CCN(C(=O)C3CCN(Cc4nc(-c5ccc(Cl)cc5)oc4C)CC3)CC2)cc1 |  | -10.9
10 | COC(=O)c1ccccc1NC(=O)c1nc(S(=O)(=O)Cc2cccc(C)c2)ncc1Cl | 4140 nM (active) | 
11 | COc1ccc(-c2ccc(CCC(=O)O)n2-c2cc(Cl)ccc2O)cc1 |  | -7.48
12 | COc1ccc(CNCCC(c2ccc3c(c2)OCO3)c2ccccc2OC)cc1 (stereo not given) |  | -87.3
13 | Cc1cc(C)cc(Nc2cc(C(=O)NCCCN(C)C3CCCCC3)c3ccccc3n2)c1 |  | -88.5
14 | Cc1ccc(-c2nnc(Nc3cccc(Cl)c3)c3ccccc23)cc1S(=O)(=O)N1CCN(C)CC1 |  | -42.6
15 | Cc1c(C(=O)OCCOc2ccccc2)[nH]c2c1C(=O)CC(c1ccccc1)C2 (stereo not given) | 117 nM (active) | 
